In ChEMBL document CHEMBL1157539, “Thousands of chemical starting points for antimalarial lead identification” (Nature, 2010) one finds Inhibition data, which are given here for 40 molecules.

Each structure is given as a SMILES string.

The subject of this experiment is Plasmodium falciparum. Description: GSK_TCMDC: Inhibition of Plasmodium falciparum Dd2 in whole red blood cells, using parasite LDH activity as an index of growth. Test compounds present at 2uM. Type of experiment: functional.
`COc1ccc(NC(=O)/C=C/c2ccccc2Cl)cc1OCCN1CCN(c2ccncc2)CC1` displayed an Inhibition of 52%.

Turning to `Cc1cccc2nc(-c3cccc(-c4cccc(NC(=O)C(C)CN(C)C)c4)c3)[nH]c12` (stereo not given), the Inhibition turned out to be 97%.

Molecule `COc1cc2nc(NCCc3ccccc3)nc(NCCCc3ccccc3)c2cc1OC` had an Inhibition of 100%.

For `CCOC(=O)c1cc(C(=O)OC)c2ccccn12`, the Inhibition stood at 2%.

Take `CCN(CC)CCNc1ccnc2[nH]c3ccc(Cl)cc3c12`: the Inhibition is listed as 92%.

In turn, `Cc1cccc2nc(-c3ccc(-c4cccc(CNC5CCN(C)CC5)c4)s3)[nH]c12.O=C(O)C(F)(F)F` yielded an Inhibition of 73%.

As to `Cn1cncc1-c1cc2c(Nc3ccc(OCc4ccccc4)cc3)ncnc2cn1`, the Inhibition is 75%.

Regarding `CC(=O)Nc1cc(C(=O)Nc2cccc(-c3csc(-c4nc5ccccc5[nH]4)c3)c2)ccc1C`, the Inhibition came out at 66%.

Take `COc1ccc2ncc(F)c([C@H](O)CN3CCC(NCc4ccc5c(c4)NC(=O)CS5)CC3)c2c1.Cl`: the Inhibition is reported as 98%.

Regarding `COCCCNc1sc(S(=O)(=O)c2ccccc2)nc1S(=O)(=O)c1ccc(C)cc1`, the Inhibition was 44%.

The molecule `COc1ccc2ncc(OC)c(CCN3CC[C@@H](NCc4ccc5c(n4)NC(=O)CS5)[C@H](O)C3)c2n1` displayed an Inhibition of 99%.

As to `O=C(NCc1cccc2ccccc12)C1CCCN(C(=O)c2ccc(O)c(-c3ccc(Cl)c(Cl)c3)c2)C1` (stereo not given), the Inhibition is on record as 23%.

For the molecule `O=C(Nc1cccc(-c2cccc(-c3nc4cc(F)ccc4[nH]3)c2)c1)Nc1ccc2c(c1)OCO2`, the Inhibition amounted to 49%.

With `CCOc1ccc2c(c1)C(C)(c1ccc3c(c1)C(C)CC(C)(C)N3)CC(C)(C)N2` (stereo not given), the Inhibition stood at 3%.

Turning to `CC(C)(CNCc1ccc(C(F)(F)F)cc1)c1nc(-c2ccc(Cl)c(O)c2)c(-c2ccncc2)[nH]1.Cl`, the Inhibition is 98%.

The molecule `CCN(CC)CCN(CCCc1ccc(-c2ccc(C(F)(F)F)cc2)cc1)C(=O)Cn1c(CCc2cccc(F)c2F)nc(=O)c2c1CCC2.O=C(O)C(O)C(O)C(=O)O` came in with an Inhibition of 27%.

Turning to `Cc1cc(C(=O)Nc2ccc(OCc3ccccc3)cc2)on1`, the Inhibition came to 89%.

Turning to `O=C(Cc1cccnc1)Nc1cccc(-c2cccc(-c3nc4cc(C(F)(F)F)ccc4[nH]3)c2)c1`, the Inhibition came out at 38%.

Consider `Cc1ccc(O)cc1Nc1ccnc2cc(-c3csc(CNCCN4CCOCC4)n3)ccc12`, for which the Inhibition amounted to 99%.

`CC(C)(CNC(=O)/C=C/c1ccc(Cl)c(Cl)c1)CNc1cc(=O)c2ccccc2[nH]1` yielded an Inhibition of 29%.

As for `COc1ccc2ccccc2c1CNCCCCCCNCc1c(OC)ccc2ccccc12.Cl`, the Inhibition was found to be 35%.

`O=C(Nc1ccc2c(c1)CCC2)c1nc(N2CCN(c3ccncc3)CC2)ccc1Cl.O=C(O)C(F)(F)F` yielded an Inhibition of 97%.

The molecule `Nc1nc(N)c2cc(C#Cc3ccc(-c4ccccc4)cc3)ccc2n1` returned an Inhibition of 3%.

As to `O=C(/C=C/c1ccc([N+](=O)[O-])cc1)N1CCC(NS(=O)(=O)c2ccc(Br)cc2)CC1`, the Inhibition stood at 5%.

For the molecule `O=S(=O)(c1ccc(OC(F)(F)F)cc1)C1CC2CCC(C1)N2S(=O)(=O)c1ccc(Cl)c(C(F)(F)F)c1` (stereo not given), the Inhibition was 95%.

For `CCc1nc(N)nc(N)c1CCCOc1ccccc1Cl.Cl`, the Inhibition was determined as 13%.

As to `Clc1nc2ccccn2c1C=Cc1ccc2ccccc2n1`, the Inhibition is given as 75%.

In turn, `CCOc1ccc(C(=O)Nc2nonc2-c2ccc(OC)c(OC)c2)cc1` returned an Inhibition of 42%.

In turn, `Cc1ncc([N+](=O)[O-])n1CCOC(=O)NC(NCC1COc2ccccc2O1)C(Cl)(Cl)Cl` (stereo not given) showed an Inhibition of 78%.

`CC(=O)Nc1cccc(C(=O)Nc2cccc(-c3csc(-c4nc5ccccc5[nH]4)c3)c2)c1` showed an Inhibition of 97%.

As for `CCc1cn(C)c2c(N3CCCC3=O)cc(C(=O)N[C@@H](Cc3ccccc3)[C@H](O)CNC(C)(C)c3cccc(C(F)(F)F)c3)cc12`, the Inhibition turned out to be 97%.

`CCN(CCCN1CCCCC1)c1cc(C)nc(Nc2ccc(C)cc2)n1.O=C(O)C(F)(F)F` returned an Inhibition of 10%.

As to `Cl.NCC(=O)Nc1cccc(Nc2nccc(-c3c(-c4cccc(NC(=O)c5ccccc5)c4)nn4ccccc34)n2)c1`, the Inhibition stood at 87%.

In turn, `NC(=O)c1cccc(CN2Cc3ccccc3OC3(CCN(Cc4c[nH]c5cnccc45)CC3)C2)c1.O=C(O)C(F)(F)F` showed an Inhibition of 2%.

Regarding `CCN(CC)CCOc1ccc(N(Cc2ccc(C(C)(C)C)cc2)C(=O)c2ccc(Cc3ccccc3)cc2)cc1OC.Cl`, the Inhibition is 73%.

Turning to `COC(=O)c1ccccc1N1CCN(CCCCNC(=O)c2ccc(NC(=O)c3cc(Cl)cc(Cl)c3)cc2)CC1`, the Inhibition is on record as 42%.

Molecule `COc1ccc(CNCc2ccccc2)cc1-c1cccc(S(=O)(=O)NCCN2CCCC2)c1.O=C(O)C(F)(F)F` had an Inhibition of 36%.

`CC(=O)Nc1ccc(C(=O)Nc2ccc(-c3cccc(-c4nc5cc(C(F)(F)F)ccc5[nH]4)c3)cc2)cn1` had an Inhibition of 98%.

`CC(C)N1CCC(N(Cc2ccc(-c3ccc(C(F)(F)F)cc3)cc2)C(=O)Cn2c(CCc3cccc(F)c3F)cc(=O)c3ccccc32)CC1.O=C(O)C(O)C(O)C(=O)O`: the Inhibition is on record as 73%.

Molecule `N=C(N)NN=CC(=O)Nc1ccc(C(F)(F)F)cc1.O=S(=O)(O)O` showed an Inhibition of 9%.
